# VLA-4 inh – inhibition in a human VLA-4 binding assay | inhibition, % (about 7 µM as worked out from the volumes in the protocol) | P13612 | VLA-4 expressing cells, ligand binding flow cytometry | hit rate 0.2% among 330,000; in the data active means inhibition above about 50%
# MEKK2wt PB1 HTS – raises or lowers MEK5 binding to wildtype human MEKK2 PB1 domain | Q9Y2U5 | bead flow cytometry, Alexa488-MEK5 binding to MEKK2 WT; actives lie on both sides | binding response (% of control), % at 10 µM | hit rate 1.1% among 290,000 | AID 1531; in the data active means binding response below about 67% or above about 130%
# MEKK3 PB1 HTS – MEKK3-MEK5 PB1 interaction, increase or decrease | Q99759 | bead-based flow cytometry, Alexa488-MEK5 binding to MEKK3; actives lie on both sides; 0 = blocked by unlabeled MEK5, 100 = vehicle | binding response (% of control), % at 10 µM | hit rate 1.4% among 290,000;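 active means binding response more than 3 SD above or below the average of its plate-row segment, actives on both sides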;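 further: Alexa488 bead fluorescence after subtracting the streptavidin-only scavenger bead signal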
# Target sequence (Q99759 whole entry, looked up): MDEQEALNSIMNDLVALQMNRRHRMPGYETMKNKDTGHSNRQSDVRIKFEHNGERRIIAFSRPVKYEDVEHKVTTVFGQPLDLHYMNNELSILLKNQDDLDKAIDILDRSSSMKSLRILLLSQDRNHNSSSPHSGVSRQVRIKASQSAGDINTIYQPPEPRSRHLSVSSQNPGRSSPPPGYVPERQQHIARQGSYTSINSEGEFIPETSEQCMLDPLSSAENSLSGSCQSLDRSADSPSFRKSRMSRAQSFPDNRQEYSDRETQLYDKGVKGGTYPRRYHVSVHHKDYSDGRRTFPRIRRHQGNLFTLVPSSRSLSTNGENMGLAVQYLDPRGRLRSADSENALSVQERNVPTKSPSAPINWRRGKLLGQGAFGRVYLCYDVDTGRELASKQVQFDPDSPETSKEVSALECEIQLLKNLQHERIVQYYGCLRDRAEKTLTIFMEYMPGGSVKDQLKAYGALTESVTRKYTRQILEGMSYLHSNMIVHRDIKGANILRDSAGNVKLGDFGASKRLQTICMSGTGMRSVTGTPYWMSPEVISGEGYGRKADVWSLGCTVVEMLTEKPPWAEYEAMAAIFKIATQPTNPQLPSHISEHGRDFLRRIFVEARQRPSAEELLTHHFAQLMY
# MEKK2mut PB1 HTS – signal of MEK5 binding to mutant human MEKK2 PB1 domain | bead flow cytometry, Alexa488-MEK5 binding to MEKK2 mutant | AID 1530 | hit rate 0.35% among 290,000 | percent response, % at 10 µM; in the data active means percent response above about 24%, passing the limit was not always enough
# VLA-4 allo CP – confirmation of allosteric modulators of human VLA-4 integrin; hit rate 2% among 1,300; inhibition, % at 6.7 µM; U937 cells, HUTS-21 LIBS mAb binding, flow cytometry; LDV ligand present at threefold Kd; shares compounds with VLA-4 inh; in the data active means inhibition above about 40%;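 further: 0% = ligand without compound and 100% = no ligand background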
# Active calls of the source: *; x = no result given. Shown are actives, neighbours in structure and some others; about 2.2% of the full set was active somewhere.
SMILES,VLA-4 inh,MEKK2wt PB1 HTS,MEKK3 PB1 HTS,MEKK2mut PB1 HTS,VLA-4 allo CP
Cc1cc(N2C(=O)Cc3ccccc3C2=O)ccc1C(C)C,17,96,99,-4,x
Nc1nonc1C(=O)N/N=C/c1cc2c(cc1Br)OCO2,9,97,98,1,x
CCCn1c(SCC(=O)O)nc2ccccc21,-2,114,110,7,x
COc1ccc(NC(=O)CSc2nnc(C)s2)cc1S(=O)(=O)N1CCOCC1,-14,x,x,x,x
COc1ccc(N(C(=O)c2cnccn2)C(C(=O)NC2CCCCC2)c2ccc(O)cc2)cc1 (centres undefined),4,97,103,0,x
CCN(C[C@H]1N[C@@](Cc2ccccc2)(C(=O)OC)[C@H]2C(=O)N(C)C(=O)[C@@H]12)C(=O)c1ccc(C)cc1,51*,x,x,x,2
CCOC(=O)/C(=C\c1ccc(OC(F)F)cc1)C1=Nn2c(nnc2-c2ccc(Cl)cc2)SC1,60*,100,102,-2,51*
CC(CC(C)C(=O)N1CCOCCN(C(=O)C(C)CC(C)C(=O)O)CCOCC1)C(=O)O (centres undefined),8,80,78,-10,x
O=c1[nH]cnc2c1nc(SCc1ccccc1)n2C1OC(CO)C(O)C1O (centres undefined),51*,102,103,3,8
CCCCn1cnc2c(c(-c3ccccc3)c(-c3ccccc3)n2Cc2ccco2)c1=N,6,113,102,7,x
CCC(C)c1ccc(NC(=S)NCc2ccccc2OC)cc1 (centres undefined),x,97,99,-3,x
COc1ccc(/C=C2\SC(=S)N(CC3CCCO3)C2=O)cc1 (centres undefined),1,89,92,-12,x
COc1ccc(-n2c(=S)[nH]c3cc(C(=O)NCCCN4CCOCC4)ccc3c2=O)cc1OC,56*,99,103,-2,-9
CC(C)CN(C(=O)COC(=O)CSc1ccc([N+](=O)[O-])cc1)C1CCS(=O)(=O)C1 (centres undefined),5,x,x,x,x
CCc1ccc([C@H]2C(C(=O)O)=C[C@@H](C(C)(C)C)N2S(=O)(=O)c2ccc(C)cc2)cc1,26,x,x,x,1
O=C(c1ccccc1)c1cc([N+](=O)[O-])ccc1N1CCOCC1,26,113,106,29,32
Nc1nc(F)nc2c1ncn2[C@@H]1O[C@H](CO)[C@@H](O)[C@H]1O,6,109,109,1,1
Cc1cc2c(cc1S(=O)(=O)C(C)CC(=O)NCc1ccco1)OCC(=O)N2 (centres undefined),8,100,101,0,x
Nc1ccccc1SCC(=O)Nc1ccc2c(c1)OCO2,-5,109,102,7,x
COc1ccc(NC(=O)c2c(-c3c(Cl)cccc3Cl)noc2C)c(OC)c1,12,91,98,-5,x
Cc1cc(C)nc(NN2C(=O)/C(=C/c3ccccc3)SC2=S)n1,9,109,106,7,x
CCN1CCN(CCCNC(=O)c2cc3c(=O)oc4ccc(C)cc4c3s2)CC1,6,116,103,5,x
CN1CCN(S(=O)(=O)c2ccc(Oc3ccc(F)c(Cl)c3)nc2)CC1,-4,100,97,-6,x
C/C(=N\NC(=O)c1ccccc1)c1ccc2c(c1)OCO2,71*,97,105,0,12
O=C(CSc1nncs1)NCCCc1ccccc1,-1,90,89,-3,x
SMILES,VLA-4 inh,MEKK2wt PB1 HTS,MEKK3 PB1 HTS,MEKK2mut PB1 HTS,VLA-4 allo CP
Cc1ccc(S(=O)(=O)N2[C@@H](c3ccc(C(C)(C)C)cc3)C(C(=O)O)=CC[C@H]2c2cccs2)cc1,60*,x,x,x,2
CCC(C)NCCOCCOc1ccc(C)cc1Br (centres undefined),16,109,102,5,x
COc1ccccc1N1CCN(S(=O)(=O)c2ccc(-n3cnnn3)cc2)CC1,2,102,101,0,x
CC(=O)c1cccc(NC(=O)COC(=O)Cn2cnc3ccccc32)c1,-6,x,x,x,x
O=C(COc1ccccc1)Nc1ccccc1C(=O)NCc1ccco1,58*,106,102,1,0
N#CC/C(N)=N/Nc1nc2ccccc2nc1Cc1ccccc1,-38,95,107,6,x
Cc1noc(C)c1CSCC(=O)Nc1ccc(S(C)(=O)=O)cc1,-1,x,x,x,x
CC1(C)OC(=O)N(c2ccccc2)C12C=Cc1c(ccc3ccccc13)O2 (centres undefined),-20,100,113,3,x
C=CCn1c(SCC(=O)Nc2c(C)n(C)n(-c3ccccc3)c2=O)nc2ccccc2c1=O,52*,x,x,x,3
c1ccc(C(Cc2nc(-c3cccnc3)no2)c2ccccc2)cc1,92*,104,106,5,-4
COc1cccc(N2CCN(C(=O)c3cccc(NC4=NC5CS(=O)(=O)CC5S4)c3)CC2)c1 (centres undefined),-40,97,99,0,0
CCCN(C(=O)c1ccccc1Cc1ccccc1)C1CCS(=O)(=O)C1 (centres undefined),1,x,x,x,x
CCN(C[C@H]1N[C@@](Cc2ccccc2)(C(=O)OC)[C@H]2C(=O)N(Cc3ccccc3)C(=O)[C@@H]12)C(=O)c1ccc(F)cc1,5,x,x,x,2
N#Cc1c(SCC(=O)O)nc(-c2ccccc2)c2c1CCCC2,94*,99,102,2,0
CC(Sc1nnnn1-c1ccccc1)C(=O)Nc1ccc(N2CCN(C)CC2)cc1 (centres undefined),102*,102,88,0,1
COc1ccccc1-c1sc2cc3c(cc2c1-c1ccc(OCCN2CCOCC2)cc1)OCO3,x,x,x,x,0
O=C(CSc1ncnc2scc(-c3ccccc3)c12)N1CCN(c2ccccc2F)CC1,0,90,91,-1,x
Cc1cc(C)c(C)c(S(=O)(=O)NCC(=O)NCC2CCCCC2)c1C,6,100,99,-4,x
COCCNC(=O)c1ccc(S(=O)(=O)N2CCCc3ccccc32)cc1,-10,105,105,11,6
Cc1ccc(C)c(N2CCN(C(=O)c3ccc(Cl)c(NC4=NC5CS(=O)(=O)CC5S4)c3)CC2)c1 (centres undefined),-4,101,102,1,0
O=C(Nc1cc(Cl)ccc1F)C1=COCCO1,-4,x,x,x,x
CC(C)OCC(O)CN1CCC(Cc2ccccc2)CC1 (centres undefined),15,104,101,1,x
C=CC[n+]1c(C)csc1Nc1ccc(C)cc1,52*,90,91,-9,0
Nc1nc(Nc2ccccc2)nc2c1ncn2[C@@H]1O[C@H](CO)[C@@H](O)[C@H]1O,56*,103,102,1,14
COc1ccc(CC(=O)Nc2ccc(OC(C)=O)cc2C(=O)O)cc1,11,84,85,-17,x
COc1cccc(Cn2nc3c4cc(F)ccc4n(Cc4ccc(F)cc4)cc-3c2=O)c1,-25,93,92,-3,x
CN(Cc1ccccc1)C(=O)CN(C)S(=O)(=O)c1ccc(F)cc1,10,96,92,-3,0
